Results on 5 compounds are retold here after PubChem BioAssay.

Experiment [1] in a line: small molecules captured by biotinylated probe aFSTL3 – biochemical, small-molecule microarray, fluorescence 635/667, stem cell growth factor project, primary screen (AID 1064).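 Note: measures binding of the biotinylated anti-FSTL3 antibody to printed compounds.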 Particulars: higher = more signal.
Experiment [2] in a line: binders from COS7 lysate, DM2A8 probe, primary screen, torsin A project, cell lysate, small-molecule microarray, fluorescence 635/667 (AID 1065). To be noted: higher = more signal, COS7 lysate expressing mutant human TOR1A.
The nature of experiment [3]: small molecules captured by biotinylated probe aFGF2 – biochemical, small-molecule microarray, fluorescence 635/667, stem cell growth factor project, primary screen (AID 1067).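 Note: measures binding of biotinylated aFGF2 protein to printed compounds on slides; z-score merges feature fluorescence and signal-to-noise across triplicate slides.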 To be noted: higher = more signal.
Experiment [4] in a line: small molecules captured by biotinylated probe aFGF10 – biochemical, small-molecule microarray, fluorescence 635/667, stem cell growth factor project, primary screen (AID 1071).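 Note: score merges 667 nm spot intensity and signal to noise from triplicate slides.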 To be noted: higher = more signal.
For experiment [5], the target named is Neurogenic locus notch homolog protein 2 (Homo sapiens) (UniProt Q04721). As to the kind of experiment: small molecules binding Notch2 protein – biochemical, small-molecule microarray, 635 nm fluorescence, stem cell growth factors, primary screen (AID 1073). Particulars: higher = more signal.
Experiment [6] has as its target Pro-neuregulin-1, membrane-bound isoform (Homo sapiens) (UniProt Q02297). Kind of experiment: small molecules binding neuregulin-1 protein – biochemical, small-molecule microarray, fluorescence 635/667, psychiatric disease protein project, primary screen (AID 1075).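 Note: score combines 667 nm spot fluorescence with signal to noise.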 To be noted: NRG1 binding, 635 nm fluorescence, higher = more signal.
Experiment [7] has as its system Neuregulin-1 EGF-like domain. Kind of experiment: small molecules binding NRG1 EGF domain – biochemical, small-molecule microarray, 635 nm fluorescence, primary screen (AID 1081).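 Note: binding of the protein to compounds printed on small-molecule microarray slides.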 Particulars: higher = more signal.
A short description of experiment [8]: FRG1 expression reporter modulators in myotubes – cell-based, C2C12 myotubes, firefly/Renilla luciferase, luminescence, FRG1 inhibition for FSHD, primary screen (AID 1084). To be noted: FRG1 promoter luciferase, higher = more signal, called active from +8 up or from −8 down.
Experiment [9] can be described thus: small molecules captured by biotinylated probe aFST – biochemical, small-molecule microarray, fluorescence 635/667, stem cell growth factor project, primary screen (AID 1086).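 Note: score merges 667 nm fluorescence with signal-to-noise of each printed compound spot.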 Particulars: higher = more signal.
Experiment [10] is described as follows: binders of probe aHhip on microarray, primary screen, stem cell growth factor project, biochemical, small-molecule microarray, fluorescence 635/667 (AID 1087).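 Note: score merges spot fluorescence at 667nm with spot signal to noise ratio.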 Particulars: higher = more signal.
The test system of experiment [11] is PRMT1 (protein arginine N-methyltransferase 1). Kind of experiment: small molecules binding arginine methyltransferase PRMT1 – biochemical, small-molecule microarray, 635 nm fluorescence, primary screen (AID 1088).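 Note: binding of Prmt1 protein to compounds spotted on small-molecule microarray slides.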 Particulars: higher = more signal.
Experiment [12] in a line: growth effects on S. cerevisiae YJM789 – YJM789 clinical isolate, OD600, 24 h, basal, primary screen (AID 1089).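 Note: growth of clinical yeast isolate S. cerevisiae YJM 789 seeded 1000 cells per well; test concentration not given here.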 To be noted: higher = more signal, called active from +8 up or from −8 down.
Experiment [13] in a line: S. pombe growth modifiers, basal conditions – strain 972, OD600, 24 h, no modulator, primary screen (AID 1090).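 Note: basal condition with compound alone and no growth modifier present; test concentration not given here.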 To be noted: S. pombe 972 growth, higher = more signal, called active from +8 up or from −8 down.
Experiment [14] is described as follows: budding yeast growth modifiers under rapamycin – strain BY4716, OD600, 96 h, primary screen (AID 1091). Note: test concentration not given here. Particulars: S. cerevisiae BY4716 + rapamycin, higher = more signal, called active from +8 up or from −8 down.
In experiment [15] the target is Torsin-1A-interacting protein 2 (Homo sapiens) (UniProt Q8NFQ8). As to the kind of experiment: small molecules binding lysate-expressed LULL1 – cell lysate, human LULL1 lysate, 635/667 nm fluorescence, primary screen (AID 1092).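 Note: probe is lysate of COS7 cells overexpressing human LULL1; score merges per-feature 667 nm fluorescence with signal-to-noise.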 To be noted: small-molecule microarray, hLULL1 lysate binding, 635 nm fluorescence; higher = more signal.
Experiment [16] in a line: optical density change of DRC41 E. coli – strain DRC41, OD650, 24 h, E. coli filamentation project, primary screen (AID 1093).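 Note: MC1000 strain lacking acrAB efflux and sulA so SOS filamentation is blocked; test concentration not given here.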 To be noted: E. coli DRC41 growth, higher = more signal, called active from +8 up or from −8 down.
Experiment [17] is described as follows: probe aLefty2 binding to arrayed compounds – biochemical, biotinylated probe, 635/667 nm fluorescence, primary screen (AID 1094).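 Note: score merges spot fluorescence near 667 nm with spot signal-to-noise ratio.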 To be noted: small-molecule microarray, higher = more signal.
Experiment [18] concerns Noggin (protein binding on small-molecule microarray). Kind of experiment: small molecules binding Noggin protein – biochemical, 635/667 nm fluorescence, primary screen (AID 1095).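 Note: score merges 667 nm feature fluorescence with signal to noise over triplicate slides.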 To be noted: 635 nm fluorescence, higher = more signal.
Experiment [19] addresses Neurogenic locus notch homolog protein 3 (Homo sapiens) (UniProt Q9UM47). As to the kind of experiment: small molecules binding NOTCH3 protein – biochemical, 635/667 nm fluorescence, primary screen (AID 1096). To be noted: small-molecule microarray, 635 nm fluorescence, higher = more signal.
Experiment [20] is described as follows: probe aEGFR binding to arrayed compounds – biochemical, biotinylated probe, 635/667 nm fluorescence, primary screen (AID 1097).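 Note: probe is a biotinylated anti-EGFR antibody binding compounds printed on slides; score combines fluorescence near 667 nm and signal to noise of each spot.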 Particulars: small-molecule microarray, higher = more signal.

Activity calls are given as the source filed them.

Sequence of Neurogenic locus notch homolog protein 3 (Homo sapiens) (Q9UM47 whole entry, looked up): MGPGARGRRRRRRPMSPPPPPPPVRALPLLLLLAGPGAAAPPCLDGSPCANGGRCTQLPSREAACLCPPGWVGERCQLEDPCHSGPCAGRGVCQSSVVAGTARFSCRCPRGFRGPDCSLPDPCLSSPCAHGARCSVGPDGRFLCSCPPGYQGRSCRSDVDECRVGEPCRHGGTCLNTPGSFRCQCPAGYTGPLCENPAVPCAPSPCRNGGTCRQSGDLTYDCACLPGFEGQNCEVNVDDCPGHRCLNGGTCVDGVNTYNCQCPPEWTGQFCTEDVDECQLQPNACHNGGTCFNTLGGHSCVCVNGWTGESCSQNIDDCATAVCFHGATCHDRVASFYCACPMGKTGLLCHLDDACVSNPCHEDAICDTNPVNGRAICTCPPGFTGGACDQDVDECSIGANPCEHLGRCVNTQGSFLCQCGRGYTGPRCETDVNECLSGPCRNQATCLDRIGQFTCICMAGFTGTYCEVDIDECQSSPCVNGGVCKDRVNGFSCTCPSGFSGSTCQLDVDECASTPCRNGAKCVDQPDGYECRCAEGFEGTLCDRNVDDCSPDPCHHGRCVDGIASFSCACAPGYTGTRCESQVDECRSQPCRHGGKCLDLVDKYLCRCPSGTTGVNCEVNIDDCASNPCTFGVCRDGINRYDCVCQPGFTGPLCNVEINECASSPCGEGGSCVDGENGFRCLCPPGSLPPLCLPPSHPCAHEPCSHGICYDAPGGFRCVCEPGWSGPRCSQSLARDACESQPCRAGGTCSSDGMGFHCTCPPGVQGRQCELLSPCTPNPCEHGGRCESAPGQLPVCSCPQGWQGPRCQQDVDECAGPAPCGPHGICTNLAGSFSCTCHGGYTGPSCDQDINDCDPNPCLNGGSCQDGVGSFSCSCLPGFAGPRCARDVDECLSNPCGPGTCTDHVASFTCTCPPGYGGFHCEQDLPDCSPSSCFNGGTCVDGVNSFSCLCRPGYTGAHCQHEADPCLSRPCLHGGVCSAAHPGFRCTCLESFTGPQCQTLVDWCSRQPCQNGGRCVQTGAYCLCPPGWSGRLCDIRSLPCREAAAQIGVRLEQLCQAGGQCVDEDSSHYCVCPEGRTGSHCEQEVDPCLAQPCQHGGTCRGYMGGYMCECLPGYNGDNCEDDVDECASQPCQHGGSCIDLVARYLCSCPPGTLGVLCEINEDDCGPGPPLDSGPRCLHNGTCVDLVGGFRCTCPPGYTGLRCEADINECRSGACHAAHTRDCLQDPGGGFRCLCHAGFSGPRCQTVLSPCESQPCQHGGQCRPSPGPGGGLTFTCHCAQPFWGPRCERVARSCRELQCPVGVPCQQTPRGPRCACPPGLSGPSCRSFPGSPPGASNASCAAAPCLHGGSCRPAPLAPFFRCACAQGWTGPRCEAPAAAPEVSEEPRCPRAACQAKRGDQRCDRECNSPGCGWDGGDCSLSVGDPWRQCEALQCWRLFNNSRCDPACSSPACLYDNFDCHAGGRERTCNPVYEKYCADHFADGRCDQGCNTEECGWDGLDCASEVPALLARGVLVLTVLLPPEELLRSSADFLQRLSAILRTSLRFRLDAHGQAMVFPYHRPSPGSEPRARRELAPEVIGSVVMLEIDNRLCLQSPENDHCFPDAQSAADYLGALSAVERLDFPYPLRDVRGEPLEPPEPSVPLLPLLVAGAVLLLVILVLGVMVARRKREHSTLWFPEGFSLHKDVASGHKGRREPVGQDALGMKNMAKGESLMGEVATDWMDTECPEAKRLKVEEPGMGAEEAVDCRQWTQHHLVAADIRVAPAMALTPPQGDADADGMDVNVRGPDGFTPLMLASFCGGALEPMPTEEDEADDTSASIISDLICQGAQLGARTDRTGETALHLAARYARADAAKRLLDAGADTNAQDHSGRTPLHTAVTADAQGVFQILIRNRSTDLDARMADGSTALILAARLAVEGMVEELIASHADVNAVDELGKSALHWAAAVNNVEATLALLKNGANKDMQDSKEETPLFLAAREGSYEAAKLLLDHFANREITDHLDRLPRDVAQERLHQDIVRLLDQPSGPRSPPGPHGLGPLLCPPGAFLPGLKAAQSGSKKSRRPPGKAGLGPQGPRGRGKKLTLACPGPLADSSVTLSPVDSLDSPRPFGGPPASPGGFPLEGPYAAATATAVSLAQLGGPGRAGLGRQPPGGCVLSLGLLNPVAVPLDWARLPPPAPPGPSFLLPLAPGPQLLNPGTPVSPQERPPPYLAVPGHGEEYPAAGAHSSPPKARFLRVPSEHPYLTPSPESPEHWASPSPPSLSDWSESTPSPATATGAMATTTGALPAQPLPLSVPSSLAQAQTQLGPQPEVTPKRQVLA
Sequence of Torsin-1A-interacting protein 2 (Homo sapiens) (Q8NFQ8 whole entry, looked up): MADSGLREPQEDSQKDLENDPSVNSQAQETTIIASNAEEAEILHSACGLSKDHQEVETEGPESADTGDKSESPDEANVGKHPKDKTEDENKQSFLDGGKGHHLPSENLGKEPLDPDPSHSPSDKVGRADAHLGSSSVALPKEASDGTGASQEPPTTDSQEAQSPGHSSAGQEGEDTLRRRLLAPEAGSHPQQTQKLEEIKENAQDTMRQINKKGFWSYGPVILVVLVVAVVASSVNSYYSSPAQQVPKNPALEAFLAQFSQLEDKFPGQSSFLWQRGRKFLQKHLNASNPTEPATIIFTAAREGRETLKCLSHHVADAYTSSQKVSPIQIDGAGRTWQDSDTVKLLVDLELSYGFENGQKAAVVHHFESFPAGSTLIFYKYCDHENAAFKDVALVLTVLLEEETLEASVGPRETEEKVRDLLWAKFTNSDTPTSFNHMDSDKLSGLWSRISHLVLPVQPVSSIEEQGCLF
Sequence of Pro-neuregulin-1, membrane-bound isoform (Homo sapiens) (Q02297 whole entry, looked up, the tested form may be a part, canonical isoform): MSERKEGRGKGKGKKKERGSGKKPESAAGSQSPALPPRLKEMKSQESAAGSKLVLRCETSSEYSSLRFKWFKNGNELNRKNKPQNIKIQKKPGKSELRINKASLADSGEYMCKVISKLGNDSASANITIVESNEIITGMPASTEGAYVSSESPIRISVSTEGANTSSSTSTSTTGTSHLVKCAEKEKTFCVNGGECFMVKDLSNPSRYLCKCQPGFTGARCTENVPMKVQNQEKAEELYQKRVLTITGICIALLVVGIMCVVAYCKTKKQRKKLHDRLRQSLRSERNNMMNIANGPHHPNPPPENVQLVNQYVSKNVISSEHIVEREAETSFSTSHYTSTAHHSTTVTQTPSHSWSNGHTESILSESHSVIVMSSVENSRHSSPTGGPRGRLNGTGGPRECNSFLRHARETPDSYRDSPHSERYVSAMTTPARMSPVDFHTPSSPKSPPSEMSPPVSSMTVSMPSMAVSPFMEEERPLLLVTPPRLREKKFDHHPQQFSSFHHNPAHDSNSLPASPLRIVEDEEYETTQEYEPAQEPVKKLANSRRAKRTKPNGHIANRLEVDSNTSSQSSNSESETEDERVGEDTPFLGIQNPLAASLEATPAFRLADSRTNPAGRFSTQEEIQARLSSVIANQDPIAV

`COc1ccc(CCNC(=O)[C@@H]2c3ccccc3C(=O)N(Cc3cc(F)cc(C(F)(F)F)c3)[C@H]2c2ccc(CO)cc2)cc1`: the composite z-score was 1.65 in experiment [1]; 0.705 in [2]; 0.272 in [3]; 0.235 in experiment [4]; 0.158 in experiment [5]; 1.17 in experiment [6]. Also, the composite z-score in [7] was 0.975; in experiment [9], 2.49; in [10], -0.251; in experiment [11], 1.54; in experiment [15], 2.21; in experiment [17], 0.159. The figures for the composite z-score in [18], in experiment [19] and in experiment [20] were 0.415, 0.195 and 0.179, respectively. Also, the z-score in experiment [8] is -1.36 (inactive); in experiment [12], -0.0253 (inactive); in [13] it was -0.131 (inactive); in experiment [14] it was 0.142 (inactive); in [16], 1.02 (inactive).

Turning to `CC(C)c1ccc(NN2C(C(O)C3CCCCC3)C=CC3C(=O)N(c4ccccc4)C(=O)C32)cc1` (stereo not given), the composite z-score in experiment [1] was determined as 0.249; in [2], 0.333; in experiment [3], 0.224; in experiment [4] it was 0.509; in experiment [5] it was 1.6; in [6], 1.22. In addition, the composite z-score in [7] was 1; in experiment [9] it was 1.62; in experiment [10], 0.142; in experiment [11] it was 1.02; in experiment [15] it was 3.07; in experiment [17], 0.0779. The composite z-score in [18] was -0.0338; in experiment [19] it was 1.03; in experiment [20] it was 0.168. Besides, the z-score was -1.09 (inactive) in experiment [8]; 0.487 (inactive) in experiment [12]; 0.361 (inactive) in experiment [13]; -0.287 (inactive) in experiment [14]; -1.23 (inactive) in [16].

With `COc1ccc(NN2C(C(O)c3ccccc3)C=CC3C(=O)N(C4CCCCC4)C(=O)C32)cc1` (stereo not given), the composite z-score was found to be 0.0373 in [1]; 0.166 in experiment [2]; 0.0402 in experiment [3]; 0.851 in experiment [4]; 1.59 in experiment [5]; 1.39 in [6]. The composite z-score in experiment [7] stood at 1.3; in [9], 1.5; in experiment [10] it was 0.224; in [11], 1.56; in experiment [15], 3.34; in experiment [17], 0.107. The composite z-score turned out to be 1.08 in experiment [18], 1.06 in experiment [19] and 0.0953 in experiment [20]. Moreover, the z-score in [8] is 1.78 (inactive); in [12] it was -0.0673 (inactive); in experiment [13], 0.991 (inactive); in [14] it was 1.34 (inactive); in experiment [16], 0.0456 (inactive).

As for `CCCCCCc1nc(Cc2cc(OC)c(OC)c(OC)c2)c(C)c2c1[Si](C(C)C)(C(C)C)OC2`, the composite z-score in [1] was -0.491; in [2], 0.0293; in [3], -0.0328; in experiment [4] it was -0.0482; in experiment [5] it was -0.0366; in experiment [6] it was -0.186. The composite z-score in [7] is 0.105; in experiment [9] it was -0.0696; in experiment [10], -0.274; in experiment [11] it was 0.829; in [15], 0.377; in experiment [17] it was -0.0487. Further, the results for the composite z-score in experiment [18], in experiment [19] and in experiment [20] were -0.0156, -0.143 and 0.0172, respectively. In addition, the z-score was -0.474 (inactive) in [8]; -0.42 (inactive) in experiment [12]; -1.61 (inactive) in experiment [13]; -0.0746 (inactive) in [14]; 1.59 (inactive) in experiment [16].

Turning to `O=C1C[C@@](C(=O)NCC(F)(F)F)(c2ccc([N+](=O)[O-])cc2)[C@@H](c2ccc(CO)cc2I)N1CC12CC3CC(CC(C3)C1)C2`, the composite z-score is -0.405 in [1]; -0.0271 in experiment [2]; -0.106 in experiment [3]; 0.121 in experiment [4]; 0.729 in experiment [5]; 1.01 in experiment [6]. The composite z-score is 1.23 in experiment [7]; 1.08 in experiment [9]; -0.239 in experiment [10]; 1.55 in experiment [11]; 2.73 in experiment [15]; -0.189 in [17]. Also, the values for the composite z-score in experiment [18], in experiment [19] and in experiment [20] were 0.515, 0.978 and -0.206, respectively. In addition, the z-score in experiment [8] was -2.99 (inactive); in [12], -1.36 (inactive); in experiment [13], -0.301 (inactive); in experiment [14], 21.1 (active); in experiment [16], 0.548 (inactive).
